# Compound activity (PubChem BioAssay)
# Sampled rows, rich in hits. Any-hit rate of the full collection: about 1.2%.
# RXFP1 agonist – activates the human relaxin receptor RXFP1 | HEK293T-RXFP1 cAMP TR-FRET, 30 min; response scale: percent of porcine relaxin response, buffer zero | Potency, µM (top dose mostly 57.5 µM), hits mostly activators | 0.3% of 370,000 active | AID 2676; active = well fitted activation curve with a large enough effect; inconclusive = small, poorly fitted or top-dose-only effect; also: nearly all actives have a fitted effect of over 60% in size
# Target sequence (Q9HBX9 whole entry, looked up): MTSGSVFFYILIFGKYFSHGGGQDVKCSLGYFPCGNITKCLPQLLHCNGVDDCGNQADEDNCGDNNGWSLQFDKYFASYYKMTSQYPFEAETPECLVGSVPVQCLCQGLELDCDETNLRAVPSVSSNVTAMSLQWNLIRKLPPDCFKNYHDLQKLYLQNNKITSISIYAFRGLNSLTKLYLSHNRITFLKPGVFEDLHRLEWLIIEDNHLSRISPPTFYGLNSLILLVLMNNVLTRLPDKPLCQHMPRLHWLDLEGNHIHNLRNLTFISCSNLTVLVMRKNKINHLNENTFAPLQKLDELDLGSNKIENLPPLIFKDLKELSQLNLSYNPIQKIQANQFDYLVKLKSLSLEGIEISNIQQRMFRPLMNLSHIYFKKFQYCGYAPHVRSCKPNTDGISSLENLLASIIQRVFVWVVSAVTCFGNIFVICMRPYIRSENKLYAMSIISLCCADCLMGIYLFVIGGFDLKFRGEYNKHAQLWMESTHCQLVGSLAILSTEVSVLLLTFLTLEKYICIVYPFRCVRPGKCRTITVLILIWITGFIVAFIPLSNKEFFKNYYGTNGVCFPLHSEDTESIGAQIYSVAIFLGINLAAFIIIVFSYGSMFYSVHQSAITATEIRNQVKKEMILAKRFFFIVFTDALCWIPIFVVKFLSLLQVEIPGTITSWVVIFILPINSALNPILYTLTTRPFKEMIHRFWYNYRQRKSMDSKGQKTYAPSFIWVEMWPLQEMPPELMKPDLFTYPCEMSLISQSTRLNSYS
#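 cAMP rise read by TR-FRET after 30 min, 37C compound exposure (up to 58 uM) in RXFP1-transfected HEK293 cells with Ro 20174 present. EC50 from Hill-equation fits, with 29 nM porcine relaxin as 100% and buffer as basal.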
# gsp antagonist – antagonists of gsp mutant (McCune-Albright syndrome) | gsp-mutant cells, cAMP HTRF, 30 min | Potency, µM (highest dose often 76.9 µM), most hits filed as inhibitors | 0.4% of 340,000 active | AID 624288; calls by dose curve; cell line not stated here;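 also: intracellular cAMP measured with PDE inhibitor Ro 20-1724 present during compound exposure; nearly all actives have a fitted effect of over 65% in size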
#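 HTRF cAMP measurement after 30 min RT detection following 30 min, 37C compound treatment alongside […] (added as 300 uM solution) in G418-selected cells seeded at 2000/well and grown 16–24 h.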
# gsp ag – activates gsp, the McCune-Albright syndrome mutation; AID 624287; Potency, µM (series often up to 76.9 µM), usual class: activators; gsp mutant cells, cAMP HTRF, 30 min; 0.13% of 340,000 active; active = well fitted activation curve with a large enough effect; inconclusive = small, poorly fitted or top-dose-only effect, or another doubt; inactive = no such curve, though single readings can be large or run the other way; cell line not stated here;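 also: phosphodiesterase inhibitor Ro 20-1724 added with compounds to block cAMP breakdown; nearly all actives have a fitted effect of over 60% in size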
#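 Cells stably selected in G418 were plated at 2000/well, grown 16-24 hr, then given compounds in DMSO with the PDE inhibitor […] (300 uM solution added) for 30 min at 37C; cAMP was read by HTRF.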
# RXFP1 antag – RXFP1 (human) relaxin receptor antagonism; 0.59% of 350,000 active; HEK293-RXFP1, relaxin-stimulated cAMP HTRF, 30 min; hits give low values; Q9HBX9; activity change, negative = inhibition, % at 57.5 µM;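 active = activity change of -60% or lower, but not beyond a set lower limit; inconclusive = change between -60% and -40%, or beyond the set limit; inactive = change above -40%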
# Akt phos inh – inhibitors of Akt phosphorylation; Neuro2A IGF-stimulated pAkt S473 HTRF, 20 min; hits give low values; activity change, % for hits at 50 µM; 0.32% of 360,000 active; AID 651550; in the data active = activity change below about -80%; inconclusive = mostly about -51% to -80%
#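 Neuro2A cells (4,500/well, DMEM with 0.5% FBS) were treated with compound at a single 50 µM final concentration, stimulated with 6 nM IGF for 20 min at 37 °C, and lysed. Phospho-Akt Ser473 was read by HTRF as 665/615 ratio ×10^4.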
# A number is an active result; 0 = inactive; ? = inconclusive; - = no result given; ! = not confirmed by another sample; [ ] = remark or other dose.
SMILES,RXFP1 agonist,gsp antagonist,gsp ag,RXFP1 antag,Akt phos inh
Cc1cc(NC(=O)c2cc(-c3ccc(F)cc3)on2)nn1Cc1ccc(Cl)cc1,0,-,-,0,-
CCC1CCCCN1C(=O)c1nn(-c2ccc(C)cc2)c(=O)c2c1c1ccccc1n2C (configuration not stated),0,-,-,0,-
COC(=O)CSc1ncnc2c1sc1nc(N3CCOCC3)c3c(c12)CCCC3,0,0,0,0,0
Cc1cc(C)c2nc(N3CCCC(C(=O)NCc4cccc(Cl)c4)C3)sc2c1 (configuration not stated),0,-,-,0,-
Cc1nc(SCc2ccc(Cl)c(Cl)c2)n[nH]1,0,0,0,0,0
C=CCn1c(=O)c(CCC(=O)Nc2ccc(N3CCOCC3)cc2)nc2cc(C(F)(F)F)ccc21,0,0,?,-67.7,0
O=C(CCN1C(=O)/C(=C/c2cccs2)SC1=S)Nc1ccc(O)cc1,0,0,0,0,0
CCOC(=O)N1CCN(CC(=O)c2ccc(O)cc2O)CC1,0,11µM,0,0,0
Cc1ccc(OCCn2c(CCCO)nc3ccccc32)cc1,0,0,?,0,-106%
CC1=C(C(=O)OCC2CCCO2)C(c2ccc(Cl)c(Cl)c2)NC(=O)N1 (configuration not stated),0,0,?,0,0
O=C1C2=C(C(=O)c3ccccc31)C1O[C@](CCCCN3C(=O)c4ccccc4C3=O)(Cc3c1ccc1ccccc31)O2,0[11.5 µM],-,-,-,-
Cc1cc(=O)[nH]c(SCC(=O)Nc2cccc(S(=O)(=O)N3CCOCC3)c2)n1,0,0,16µM,0,0
O=C(Nc1ccc(S(=O)(=O)N2CCOCC2)cc1)c1cccnc1,0,0,0[15.4 µM],0,0
CCOC(=O)CC(NC(=O)CCc1c(C)nc2c(-c3ccccc3)c(C)nn2c1C)c1ccc(OC(C)C)cc1 (configuration not stated),0,-,-,-,-
Cc1ccc(C(=O)NC(=S)Nc2ccc(-c3cc4ccccc4oc3=O)cc2)c(C)c1,0,0,20µM,0,?
O=C(C=Cc1ccccn1)c1ccccc1O,-,0,0,0,0
CCOC(=O)c1ccc2c(c1)N(Cc1ccc(F)cc1Cl)C(=O)c1ccccc1S2(=O)=O,0,-,-,0,-
CCC(=O)Nc1ccc(NC(=O)CSc2nc3c(c(=O)n(C)c(=O)n3C)n2CC)cc1,16µM,0,0[15.4 µM],0,0
CCCCNC(C(=O)Nc1cccc(S(=O)(=O)N2CCOCC2)c1)c1ccccc1 (configuration not stated),0,11.2µM,0[15.4 µM],0,0
COC(=O)c1sccc1NC(=O)CN(C)NS(=O)(=O)c1ccc(F)cc1,0,50µM,0,0,0
COC(=O)c1ccc(NC(=O)c2cc3cc4ccc(OC)c(Cl)c4nc3s2)cc1,0,-,-,0,-
Clc1ccc(/C=C/c2nc3ccccc3[nH]2)cc1,0,0,0,0,0
CCCC(=O)N(C1CC(C)C(C#N)(C#N)C1(C#N)C#N)N(C)C (configuration not stated),0,0,0[15.4 µM],-85.2,0
O=C(c1cccc(C(F)(F)F)c1)N1CCc2c([nH]c3ccccc23)C1C(F)(F)F (configuration not stated),0,0,?,-92,0
CCOC(=O)c1c(C)[nH]c(CCC(=O)NCc2ccc(CC)cc2)c1C,0,-,-,0,-
SMILES,RXFP1 agonist,gsp antagonist,gsp ag,RXFP1 antag,Akt phos inh
Cc1nc(SCc2cccc(Oc3ccccc3)c2)n[nH]1,0,0,0,0,-112.4%
CCCN(CCC)c1nc(N)nc(-c2cc(Cl)ccc2OC)n1,0,0,0,0,0
COc1cccc(C(=O)N(Cc2nc(-c3ccc(Cl)cc3)no2)C(C)C)c1OC,0,-,-,-,-
CC(C)CCn1nnnc1C(C(C)C)N1CCC(C(N)=O)CC1 (configuration not stated),0,0,0,0,-100%
CC(C)(C)C(=O)OCOC(=O)C1N2C(=O)CC2S(=O)(=O)C1(C)C (configuration not stated),-,-,-,0,-
CC(=O)OCC1OC(n2cc(F)c(=O)[nH]c2=O)C(OC(C)=O)C1OC(C)=O (configuration not stated),-,0,0,0,0
CC1=NNC(=O)/C1=C\c1cn(-c2ccccc2)nc1-c1ccc(F)cc1,0,0,0[15.4 µM],-61.3,0
COc1ccc(NC(=O)N2CCC(c3ccccc3)C2)c(OC)c1 (configuration not stated),0,50µM,0,-,0
O=C(C1CCCCC1)N1CC(=O)N2CCCc3ccccc3C2C1 (configuration not stated),-,-,-,0,-
COCCN1C(=O)C(O)=C(C(=O)c2cccs2)C1c1ccccc1 (configuration not stated),0,0,3.5µM,0,0
COc1cc(OC)c(C2C(C#N)=C(N)OC3=C2C(=O)CC(C)(C)C3)cc1OC (configuration not stated),0,0,0,0,0
Cc1ccc(NC2=C(NC(=O)c3ccccc3)C(=O)c3ccccc3C2=O)cc1Cl,0,0,0,-,0
CCN(C(=O)CSc1nc2ccccc2n1Cc1ccc(C(=O)OC)cc1)c1ccccc1,0,-,-,-,-
O=C(O)c1ccc(NC2=C(Cl)C(=O)c3ccccc3C2=O)cc1,0,28µM,?,0,0
Cc1ccc(S(=O)(=O)N(Cc2cc3cc4c(cc3[nH]c2=O)OCCO4)CC2CCCO2)cc1 (configuration not stated),?,0,0,0,-105%
O=C(CCCN1C(=O)/C(=C/c2cccs2)SC1=S)Nc1cccc(O)c1,0,45µM,0,0,0
COc1cc(NS(=O)(=O)c2ccc(NC(=O)COc3ccccc3Cl)cc2)nc(OC)n1,0,0,0,0,-125%
COc1ccc(-n2nc(C(=O)NCC(=O)NCCCN3CCOCC3)c3ccccc3c2=O)cc1,16µM,0,?,0,0
O=C(Nc1ccccc1)C1C(c2ccccc2)C1(Cl)Cl (configuration not stated),0,0,0[15.4 µM],0,0
Cc1ccc2c(n1)sc1c(=O)n(-c3cccc(C(F)(F)F)c3)nnc12,0,-,-,0,-
O=[N+]([O-])c1ccc(-c2nc(Nc3cccc(O)c3)c3ccccc3n2)cc1,0,28µM,?,0,0
Cc1ccc(C(C)C)c(OCC(O)CN2CCc3ccccc3C2)c1 (configuration not stated),0,0,0,-80.5,0
CCOC(=O)C1CCN(C(=O)c2oc3ccc(S(=O)(=O)N4CC(C)CC(C)C4)cc3c2C)CC1 (configuration not stated),0,0,0,0,-82%
CCOc1ccc(CNC(=O)COc2cc(=O)n(C)c3ccccc23)cc1,0,-,-,-,-
CN1c2cc(Cl)ccc2-c2nc(SCC(=O)Nc3ccc(F)cc3F)ncc2S1(=O)=O,32µM,-,-,0,-
SMILES,RXFP1 agonist,gsp antagonist,gsp ag,RXFP1 antag,Akt phos inh
Cc1c(C(=O)N2CCC(C)CC2)sc2ncn(CC(=O)N3CCC(C)CC3)c(=O)c12,0,0,?,0,0
CCn1c(SCC(=O)Nc2ccc3c(c2)OCO3)nc2c1c(=O)n(C)c(=O)n2C,0,0,0,0,0
COCCCn1c(=S)[nH]c2sc3c(c2c1=O)CCCS3,16µM,0,0[15.4 µM],0,0
N#Cc1c(Cl)nsc1NC(=O)c1ccccc1,0,31.6µM,0,0,0
COc1ccc(OC)c(C2CC(=O)Nc3c2c(=O)[nH]c2nc4ccccc4n32)c1 (configuration not stated),0,-,-,-,-
COc1ccc(N(C(=O)c2ccncc2)S(=O)(=O)c2ccc(Cl)cc2)cc1,0,50µM,?,0,0
CCOc1ccc2c(c1)c(=O)c(C(=O)c1ccccc1)cn2Cc1ccccc1F,?,-,-,0,-
COc1ccc(NC(=O)N2CCCC(c3ccccc3)C2)cc1 (configuration not stated),0,0,0,0,0
CC(=O)Nc1ccc(N2CCCCC2)c(C(=O)Nc2cccc(C)c2)c1,0,0,0,0,0
CCCN(CCC)c1nn2c(=O)c(C(=O)NCc3cc(Br)ccc3OC)cnc2s1,0,-,-,0,-
O=[N+]([O-])c1cccc(COc2ncnc3cc([N+](=O)[O-])ccc23)c1,28µM,0,?,0,0
